# Screens (PubChem)
# PP5 inh: PP5 (human) phosphatase inhibition | purified PP5c, OMFP substrate fluorescence | inhibition, % at 6.7 µM | 320,000 tested, 0.18% active | P53041;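 active = inhibition above the campaign's mean inhibition across all tested compounds plus 3 SD, cut at about 9.5% in these data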;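 also: 0% = DMSO only and 100% = 100 µM cantharidin control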
# PP1 counter: blocks human PP1-alpha phosphatase, a PP5 counter-screen; P62136; purified PP1alpha, OMFP fluorescence; inhibition, % at 6.7 µM; 320,000 tested, 0.9% active; AID 2235;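 active = inhibition above the mean inhibition of all tested compounds plus 3 SD, computed separately for each screening campaign, cut at about 15% in these data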
# Target sequence (P62136 whole entry, looked up): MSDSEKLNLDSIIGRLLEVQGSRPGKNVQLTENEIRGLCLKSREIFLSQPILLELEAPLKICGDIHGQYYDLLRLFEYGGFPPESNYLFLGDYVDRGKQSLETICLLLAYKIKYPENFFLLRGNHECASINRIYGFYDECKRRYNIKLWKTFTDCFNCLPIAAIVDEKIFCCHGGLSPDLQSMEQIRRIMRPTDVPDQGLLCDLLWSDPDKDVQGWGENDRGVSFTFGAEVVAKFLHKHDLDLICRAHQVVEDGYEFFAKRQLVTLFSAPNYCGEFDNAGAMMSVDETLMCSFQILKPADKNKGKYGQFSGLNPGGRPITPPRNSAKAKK
# ALR inh: human ALR oxidase inhibition via reduced H2O2; P55789; AID 485317; 290,000 tested, 3.8% active; purified ALR, DTT oxidation, H2O2 HRP-luminol luminescence; inhibition, % (concentration not given with the values);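 active = mean replicate inhibition above about 79%, with every replicate also reaching it, limit read from the data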
# Target sequence (P55789 whole entry, looked up): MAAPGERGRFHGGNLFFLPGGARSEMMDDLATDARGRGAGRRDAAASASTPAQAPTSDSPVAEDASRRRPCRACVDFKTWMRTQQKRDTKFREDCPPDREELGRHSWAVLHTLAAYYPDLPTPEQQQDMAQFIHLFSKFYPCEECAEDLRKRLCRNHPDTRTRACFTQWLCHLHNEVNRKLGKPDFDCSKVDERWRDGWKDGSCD
# Calb FLC: affects C. albicans growth with fluconazole; 300,000 tested, 0.57% active; C. albicans CaCi-2 (fluconazole-resistant clinical isolate) + fluconazole, Alamar Blue growth, 48 h; growth inhibition, % (test concentration not listed); AID 1979;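 active = growth inhibition above about 58% in most replicates, limit read from the data, passing the limit was not always enough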;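 also: all wells also contain fluconazole at 8 µg/ml as a sub-toxic cotreatment; 0% = median of DMSO wells and 100% = median of geldanamycin control wells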
# CSC inhib: blocks cancer stem cells. inhibition, % at 7.5 µM. 300,000 tested, 1.1% active. cancer stem cell-like cells viability, luminescence. AID 2717; in the data active = inhibition above about 75%; tested in HMLE shEcad cells
# The depositor's hits bear a star; x = not tested or not shown; + = active, no number. Hits are enriched below; roughly 5.4% of the tested compounds scored in any of these assays.
SMILES,PP5 inh,PP1 counter,ALR inh,Calb FLC,CSC inhib
CCCc1ccc(OCC(=O)Nc2cc(S(=O)(=O)CC)ccc2O)cc1,-0.4,-0.1,1.3,90.1*,-6.1
O=c1c2oc3ccccc3c2[nH]c(=S)n1-c1ccccc1,1.6,-0.5,92.1*,12.3,3.9
Cc1sc(Cc2nc(O)cs2)nc1-c1ccccc1,-1.3,-2.2,97.3*,-8.4,-10.5
O=C(COC(=O)c1cncc(Br)c1)Nc1nnc(-c2ccccc2)o1,-0.5,3.0,x,-7.4,-17.5
COCCn1c(SCC(=O)OCc2ccccc2)nc2c1c(=O)[nH]c(=O)n2C,0.7,0.3,98.3*,1.9,-9.5
Cc1ccc2[nH]c(C(=O)N/N=C/c3ccccc3C(=O)O)c(-c3ccccc3)c2c1,1.7,3.0,x,18.9,x
CCOC(=O)c1c(-c2ccc(C)cc2)csc1NC(=O)CCN1CC(C)OC(C)C1 (stereo not given),3.9,5.7,97.2*,5.2,-1.1
CCc1sc(C(=O)N2CCN(c3ccc(F)cc3)CC2)cc1C,1.3,-1.8,72.9,4.9,8.3
CCOC(=O)Cn1nc(-c2ccc(F)cc2)oc1=O,1.8,2.6,-10.4,1.8,-4.5
N#C/C(N=Nc1ccccc1O)=N\Nc1ccccc1O,0.9,2.2,98.8*,0.5,8.8
Cc1nc(-c2ccc(S(=O)(=O)N3CCOCC3)cc2)cs1,-4.9,-2.6,93.4*,4.8,-18.8
Cc1nc(SC(C)C(=O)c2c(N)n(C)c(=O)n(C)c2=O)c2c(C)c(C)sc2n1 (stereo not given),2.1,0.2,90.6*,2.7,-2.3
CC1CCc2c(C(=O)NCc3ccco3)csc2C1 (stereo not given),1.3,-1.2,4.3,9.3,-12.3
CC(=O)Nc1ccc(OCC(O)CN2CCCCC2C)cc1 (stereo not given),-1.5,-4.9,-6.9,1.2,-8.2
Cc1ccc(Sc2ccc(NC(=O)CCl)cc2)cc1C,8.5,0.8,98.3*,-50.9,33.7
CC1(NC(=O)CN2CCN(c3cnn(-c4ccccc4)c(=O)c3Cl)CC2)CCS(=O)(=O)C1 (stereo not given),3.5,0.6,x,x,x
CCOc1ccc(Oc2cc(N)cc([N+](=O)[O-])c2)cc1,1.6,-0.2,2.8,-6.2,x
Nc1cccc(CCc2ccncc2)c1,1.6,-1.1,90.2*,-7.6,35.3
COc1cc(C(=O)NNc2nc3cc4c(cc3s2)OCO4)cc(OC)c1OC,0.0,-1.4,99.2*,3.7,x
O=C(O)c1[nH]c2ccccc2c1NS(=O)(=O)Cc1ccccc1,1.2,5.9,98.6*,-11.5,-14.6
Cc1cc(C)c(S(=O)(=O)/N=C2\C=CC(=O)C(Cl)=C2)c(C)c1,2.2,3.9,24.4,x,8.0
CC(=O)O/N=C/c1c(Cl)n(C)c2ccccc12,0.1,1.4,-4.2,-28.5,8.9
Cc1ccccc1CSc1nccn1-c1ccccc1,0.9,-0.3,98.6*,-2.4,21.5
O=C(CSc1nc2ccccc2o1)c1cc2ccccc2oc1=O,0.9,6.1,-4.1,x,10.7
O=[N+]([O-])c1ccc(N2CCN(c3ccc(O)cc3)CC2)cn1,-1.6,-3.6,x,-8.7,x
SMILES,PP5 inh,PP1 counter,ALR inh,Calb FLC,CSC inhib
O=C(Nc1cccc(-c2csc(-c3ccccc3)n2)c1)c1cccs1,4.5,-0.7,1.0,19.1,192.0*
CCc1ccc(N2CC(C(=O)OCC(=O)Nc3ccc(C#N)cc3)CC2=O)cc1 (stereo not given),3.7,-1.9,-5.4,x,2.8
COc1ccc(/C=C(/CC(=O)NCc2ccc(Cl)cc2)c2nc3ccccc3s2)cc1,1.7,15.5*,-1.6,-6.8,-10.4
Nc1ccc2nc(SCC(=O)N3CCOCC3)sc2c1,1.6,-5.1,99.5*,-14.2,6.3
CC1(C)CCc2cc(-c3ccnc(=S)[nH]3)ccc2O1,1.9,3.7,99.8*,-7.1,-5.8
CCOc1cc(CNn2cn[nH]c2=S)cc(Cl)c1OCc1ccccc1F,3.4,1.0,90.4*,-22.0,7.9
CC(=O)Nc1ccc(NC(=O)C2C3C=CC(C3)C2C(=O)O)cc1 (stereo not given),-1.4,-0.8,20.0,3.1,3.3
CC(C)[C@H]1CN=C2N(CCNC(=O)CCC3CCCCC3)[C@H](Cc3ccc(O)cc3)CN21,0.2,3.0,-14.1,-9.9,8.1
Cc1ccc(CNc2ccc(N3CCOCC3)cc2)cc1,-3.9,0.8,98.9*,-7.4,-14.0
Cc1cc2nc(=O)c(/C=C3\C=Nc4ccccc43)c(N)n2o1,0.4,-0.6,-5.0,-1.2,1.4
CCCc1nn2c(=O)cc(CSCC(=O)Nc3ccc(C)cc3)nc2s1,-1.3,-0.8,7.4,-3.6,10.2
S=c1nc(-c2ccccc2Cl)[nH][nH]1,1.5,-1.0,99.3*,8.8,-7.7
CC(C)COc1ccc(-c2nn(-c3ccccc3)cc2/C=C2/SC(=S)N(CC(=O)O)C2=O)cc1,-0.3,11.9,97.4*,-3.9,+
C=C(C)C(=O)Nc1cccc(C2=NOC3(C2)C[C@@H](C(N)=O)N(C(=O)CCCCC)C3)c1 (stereo not given in full),0.1,13.7,-1.5,-0.4,9.7
O=C1CCC(=O)N1OCCOc1ccc(Cl)c2ccccc12,1.3,-1.0,x,-0.1,-5.0
COc1ccc(NC(=O)NC2(C(=O)N3CCCC(C)C3)CCCCC2)cc1 (stereo not given),0.4,-2.2,x,-5.6,x
Cc1cc(Cl)cc(Cl)c1OCC(=O)NCc1ccco1,-0.8,0.4,91.3*,-4.3,7.8
O=C1/C(=C/c2ccc([N+](=O)[O-])cc2)C=C(c2ccccc2)N1c1ccc(O)cc1,3.7,0.9,4.2,10.0,x
O=C(O)CC(c1ccccc1)N1C(=O)c2ccccc2C1=O (stereo not given),1.1,-0.4,-0.5,-16.1,-23.8
O=C(COc1ccc2c(c1)CCC2)NCc1cccc(Cl)c1,4.9,6.3,x,71.5*,-0.3
Cc1cccc(Cn2nnc3ccccc32)c1O,1.0,-4.8,89.9*,24.0,-9.0
Cn1c(SCC2CCCO2)nnc1-c1ccc([N+](=O)[O-])cc1 (stereo not given),-0.4,11.3,-15.3,-13.4,4.3
CCCCOc1ccc(N=Cc2ccc[nH]2)cc1,-0.7,-3.8,x,-11.4,-9.9
COc1ccc(Nc2nc(NCC3CCCO3)c3ccccc3n2)c(OC)c1 (stereo not given),1.3,-1.8,98.2*,36.3,-13.6
CN(C)c1cccc(C(=O)NCc2ccccc2)c1,-0.6,-2.2,96.5*,-7.3,-3.4
CC1(C)Cc2c(sc3nc(NCCN4CCOCC4)n4ncnc4c23)CO1,-1.4,-2.1,-0.1,-3.6,-14.0
CCCCn1c(N)c(N(CC(C)C)C(=O)C2CCC2)c(=O)[nH]c1=O,0.0,-4.7,0.4,x,x
CC12CCC(c3c(C(=O)O)nn(-c4ccccc4)c31)C2(C)C (stereo not given),1.3,16.6*,-4.3,29.7,0.0
